# Reference: the supplement of paper PMC9950053
# Counter-ions that a name gives are not always drawn.
# Tested on: Danio rerio larvae (5 dpf)
# Experiment: startle (activity period 16 minus period 15, 20-s interval sound) minus DMSO control (percentage points); higher = stronger startle response than DMSO larvae
# Conditions: 10 µM; exposure time: 3 h pre-incubation + 3 h imaging
# Method: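 Wild-type 5 dpf zebrafish larvae (n=48 per drug, 96-well plates, 28.5 °C) were exposed to Tocris FDA-approved library compounds at 10 µM (0.1% DMSO) for 3 h before and 3 h during imaging. Images were taken every 6 s during visual and acoustic stimuli, and larvae were tracked with Z-LaP Tracker. Each measure is the treated-group mean minus the DMSO control mean (n=844), in percentage points. This mapping covers compounds with 5-character plate codes.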
row,SMILES,startle
1,COc1ccc(C(CN(C)C)C2(O)CCCCC2)cc1 (stereo unspecified) [Venlafaxine hydrochloride],-6.7
